Measurements: the supplement of paper PMC7411054
Where a name gives a salt, the structure may show the parent alone.

How the values were obtained:
Details in all cases: treatment time: 24 h
[1] = test system: A549-ACTB-RAB5A; experiment: lowest phenotypically active concentration; higher = less potent
Summary of the method: (§1)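 Cells from fifteen gene-edited reporter lines (A549, HepG2 and WPMY1) were treated for 24 h at 0.3, 1, 3 or 9 µM and imaged live, four wells per condition. Features were normalised per well to solvent control wells. A condition deviated if ≥3 of 4 wells passed the 95th percentile of control Euclidean distances and was reproducible if its median replicate Pearson correlation beat the 95th percentile of non-replicates; phenotypic activity needed both.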

[2] = test system: A549-GM130-SQSTM1; experiment: as above
Summary of the method: as §1

[3] = test system: A549-ACTB-RAB5A; experiment: phenotypically active (imaging signature differs from DMSO and reproducible) at any of 0.3-9 uM (binary (1 = active, 0 = inactive)); higher = active
Summary of the method: as §1

[4] = test system: A549-CANX-COX4; experiment: as above
Summary of the method: as §1

[5] = test system: A549-GM130-SQSTM1; experiment: as above
Summary of the method: as §1

[6] = test system: A549-TP53BP1-CLTA; experiment: as above
Summary of the method: as §1

[7] = test system: A549-TUBA1B-RELA; experiment: as above
Summary of the method: as §1

[8] = test system: HepG2-ACTB-RAB5A; experiment: as above
Summary of the method: as §1

[9] = test system: HepG2-CANX-COX4; experiment: as above
Summary of the method: as §1

[10] = test system: HepG2-GM130-SQSTM1; experiment: as above
Summary of the method: as §1

[11] = test system: HepG2-TP53BP1-CLTA; experiment: as above
Summary of the method: as §1

[12] = test system: HepG2-TUBA1B-RELA; experiment: as above
Summary of the method: as §1

[13] = test system: WPMY1-ACTB-RAB5A; experiment: as above
Summary of the method: as §1

[14] = test system: WPMY1-CANX-COX4; experiment: as above
Summary of the method: as §1

[15] = test system: WPMY1-GM130-SQSTM1; experiment: as above
Summary of the method: as §1

[16] = test system: WPMY1-TP53BP1-CLTA; experiment: as above
Summary of the method: as §1

[17] = test system: WPMY1-TUBA1B-RELA; experiment: as above
Summary of the method: as §1

[18] = test system: A549-TUBA1B-RELA; experiment: lowest phenotypically active concentration; higher = less potent
Summary of the method: as §1

[19] = test system: HepG2-ACTB-RAB5A; experiment: as above
Summary of the method: as §1

[20] = test system: HepG2-TP53BP1-CLTA; experiment: as above
Summary of the method: as §1

**Q.** How did the “lowest phenotypically active concentration” value [1] turn out when `CCOP(=O)(OCC)C(=Cc1cc(C(C)(C)C)c(O)c(C(C)(C)C)c1)P(=O)(OCC)OCC` was run?
**A.** 9 µM

**Q.** And the “lowest phenotypically active concentration” value [2]?
**A.** 9 µM

**Q.** And the phenotypically active [3]?
**A.** 1 (active)

**Q.** And the phenotypically active [4]?
**A.** 0 (inactive)

**Q.** What about the phenotypically active [5] of the same compound?
**A.** 1 (active)

**Q.** What about the phenotypically active [6] of the same compound?
**A.** 0 (inactive)

**Q.** And the phenotypically active [7]?
**A.** 0 (inactive)

**Q.** What about the phenotypically active [8] of the same compound?
**A.** 0 (inactive)

**Q.** And the phenotypically active [9]?
**A.** 0 (inactive)

**Q.** What about the phenotypically active [10] of the same compound?
**A.** 0 (inactive)

**Q.** And the phenotypically active [11]?
**A.** 0 (inactive)

**Q.** And the phenotypically active [12]?
**A.** 0 (inactive)

**Q.** And the phenotypically active [13]?
**A.** 0 (inactive)

**Q.** What about the phenotypically active [14] of the same compound?
**A.** 0 (inactive)

**Q.** What about the phenotypically active [15] of the same compound?
**A.** 0 (inactive)

**Q.** What about the phenotypically active [16] of the same compound?
**A.** 0 (inactive)

**Q.** What about the phenotypically active [17] of the same compound?
**A.** 0 (inactive)

**Q.** What does the source list for `CN1[C@@H]2CC[C@H]1C[C@@H](OC(c1ccccc1)c1ccccc1)C2` [benztropine]?
**A.** lowest phenotypically active concentration [1]: 9 µM; lowest phenotypically active concentration [2]: 9 µM; lowest phenotypically active concentration [18]: 9 µM; lowest phenotypically active concentration [19]: 9 µM; lowest phenotypically active concentration [20]: 9 µM; phenotypically active [3]: 1 (active); phenotypically active [4]: 0 (inactive); phenotypically active [5]: 1 (active); phenotypically active [6]: 1 (active); phenotypically active [7]: 1 (active); phenotypically active [8]: 1 (active); phenotypically active [9]: 1 (active); phenotypically active [10]: 0 (inactive); phenotypically active [11]: 1 (active); phenotypically active [12]: 1 (active); phenotypically active [13]: 0 (inactive); phenotypically active [14]: 1 (active); phenotypically active [15]: 1 (active); phenotypically active [16]: 0 (inactive); phenotypically active [17]: 1 (active)

**Q.** `O=C(O)C[C@H](O)C[C@H](O)/C=C/c1c(C2CC2)nc2ccccc2c1-c1ccc(F)cc1` [Pitavastatin calcium] was tested. Which “lowest phenotypically active concentration” value [1] did it give?
**A.** 1 µM

**Q.** And the “lowest phenotypically active concentration” value [2]?
**A.** 9 µM

**Q.** And the “lowest phenotypically active concentration” value [19]?
**A.** 1 µM

**Q.** What about the “lowest phenotypically active concentration” value [20] of the same compound?
**A.** 1 µM

**Q.** What about the phenotypically active [3] of the same compound?
**A.** 1 (active)

**Q.** What about the phenotypically active [4] of the same compound?
**A.** 0 (inactive)

**Q.** And the phenotypically active [5]?
**A.** 1 (active)

**Q.** What about the phenotypically active [6] of the same compound?
**A.** 1 (active)

**Q.** What about the phenotypically active [7] of the same compound?
**A.** 0 (inactive)

**Q.** What about the phenotypically active [8] of the same compound?
**A.** 1 (active)

**Q.** What about the phenotypically active [9] of the same compound?
**A.** 1 (active)

**Q.** What about the phenotypically active [10] of the same compound?
**A.** 1 (active)

**Q.** And the phenotypically active [11]?
**A.** 1 (active)

**Q.** What about the phenotypically active [12] of the same compound?
**A.** 1 (active)

**Q.** What about the phenotypically active [13] of the same compound?
**A.** 1 (active)

**Q.** What about the phenotypically active [14] of the same compound?
**A.** 1 (active)

**Q.** What about the phenotypically active [15] of the same compound?
**A.** 1 (active)

**Q.** What about the phenotypically active [16] of the same compound?
**A.** 1 (active)

**Q.** And the phenotypically active [17]?
**A.** 1 (active)

**Q.** `Cn1cc(CCn2cnc(-c3cnn(C)c3)c2-c2ccc(C#N)cc2)cn1` was tested. Which “lowest phenotypically active concentration” value [1] did it give?
**A.** 9 µM

**Q.** And the “lowest phenotypically active concentration” value [2]?
**A.** 9 µM

**Q.** And the phenotypically active [3]?
**A.** 1 (active)

**Q.** What about the phenotypically active [4] of the same compound?
**A.** 0 (inactive)

**Q.** What about the phenotypically active [5] of the same compound?
**A.** 1 (active)

**Q.** And the phenotypically active [6]?
**A.** 0 (inactive)

**Q.** And the phenotypically active [7]?
**A.** 0 (inactive)

**Q.** And the phenotypically active [8]?
**A.** 0 (inactive)

**Q.** What about the phenotypically active [9] of the same compound?
**A.** 0 (inactive)

**Q.** And the phenotypically active [10]?
**A.** 0 (inactive)

**Q.** What about the phenotypically active [11] of the same compound?
**A.** 0 (inactive)

**Q.** What about the phenotypically active [12] of the same compound?
**A.** 0 (inactive)

**Q.** And the phenotypically active [13]?
**A.** 0 (inactive)

**Q.** What about the phenotypically active [14] of the same compound?
**A.** 0 (inactive)

**Q.** And the phenotypically active [15]?
**A.** 0 (inactive)

**Q.** What about the phenotypically active [16] of the same compound?
**A.** 0 (inactive)

**Q.** What about the phenotypically active [17] of the same compound?
**A.** 0 (inactive)

**Q.** With `O=C(O)Cc1cccc(OCCCN(Cc2cccc(C(F)(F)F)c2Cl)CC(c2ccccc2)c2ccccc2)c1` [GW 3965 hydrochloride] as the compound, how does the “lowest phenotypically active concentration” value [1] read?
**A.** 9 µM

**Q.** What about the phenotypically active [3] of the same compound?
**A.** 1 (active)

**Q.** And the phenotypically active [4]?
**A.** 1 (active)

**Q.** What about the phenotypically active [5] of the same compound?
**A.** 0 (inactive)

**Q.** And the phenotypically active [6]?
**A.** 0 (inactive)

**Q.** And the phenotypically active [7]?
**A.** 0 (inactive)

**Q.** And the phenotypically active [8]?
**A.** 0 (inactive)

**Q.** What about the phenotypically active [9] of the same compound?
**A.** 1 (active)

**Q.** What about the phenotypically active [10] of the same compound?
**A.** 0 (inactive)

**Q.** What about the phenotypically active [11] of the same compound?
**A.** 0 (inactive)

**Q.** What about the phenotypically active [12] of the same compound?
**A.** 1 (active)

**Q.** And the phenotypically active [13]?
**A.** 0 (inactive)

**Q.** And the phenotypically active [14]?
**A.** 0 (inactive)

**Q.** And the phenotypically active [15]?
**A.** 0 (inactive)

**Q.** And the phenotypically active [16]?
**A.** 0 (inactive)

**Q.** What about the phenotypically active [17] of the same compound?
**A.** 0 (inactive)

**Q.** What does the source list for `CC(C)(C)c1ccc2cc(C#N)c(C#N)cc2c1`?
**A.** lowest phenotypically active concentration [1]: 3 µM; lowest phenotypically active concentration [2]: 3 µM; phenotypically active [3]: 1 (active); phenotypically active [4]: 0 (inactive); phenotypically active [5]: 1 (active); phenotypically active [6]: 0 (inactive); phenotypically active [7]: 0 (inactive); phenotypically active [8]: 0 (inactive); phenotypically active [9]: 0 (inactive); phenotypically active [10]: 0 (inactive); phenotypically active [11]: 0 (inactive); phenotypically active [12]: 0 (inactive); phenotypically active [13]: 0 (inactive); phenotypically active [14]: 0 (inactive); phenotypically active [15]: 0 (inactive); phenotypically active [16]: 0 (inactive); phenotypically active [17]: 0 (inactive)
